# Assay results reported in PubChem BioAssay.
# Several values for one entry are separate records, joined by “and”; a condition that tells them apart may be missing. Equal values may be shown once. Activity calls are given as the source filed them.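 The calls were made as follows, unless noted: active = compounds whose cell count with miR-34 switched on is under 0.7 times the count with it off; inactive = the rest.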
# Columns and labels:
# [1] = hESC survival regulators, cell-based (AID 493140; call rule not given here;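 also: cells exposed to compounds for four days before counting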); details: human embryonic stem cell survival screen; stronger effect = higher value
# [2] = liver-stage malaria parasite growth inhibition, primary screen, cell-based, HepG2, luciferase luminescence, HepG2 viability (AID 624349; in the data active = parasite load remaining mostly below about 12%, no sharp cut-off; inactive = mostly above about 10%;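 also: 100% = mean of DMSO negative control wells on the same plate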); details: P. berghei liver stage in HepG2, luciferase luminescence, concentration not given here; parasite load remaining: stronger effect = lower value; viability: measured here: HepG2 viability without parasites
# [3] = stimulators of nuclear beta-catenin in C2C12, primary screen, imaging, WNT3A-conditioned medium, mouse C2C12, NPC library (AID 1117326; in the data active = nuclear beta-catenin stimulation mostly above about 4.2%, no sharp cut-off; inactive = mostly below about 10%); details: stronger effect = higher value
# [4] = stimulators of insulin release from INS-1E, primary screen, cell-based, 5 mM glucose, NPC library (AID 1117329;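 active = compound raises insulin release from rat beta cells at 5 mM glucose, no numeric limit stated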); details: rat INS-1E insulin secretion, at 10 µM, stronger effect = higher value
# [5] = growth inhibition of GSK3B-pretreated HCT116 cells – cell-based, CellTiter-Glo, 0.2 to 20 µM (AID 1117336;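 active = compounds lowering colon cancer cell viability after pretreatment blocking the GSK3B kinase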); details: HCT116 viability after GSK3B inhibitor, at 20 µM, stronger effect = higher value
# [6] = inhibition of endothelial tube formation, primary screen, imaging, VEGF stimulated, CD31 staining, tube area, NPC library (AID 1117340;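 active = compound that reduces growth-factor-driven endothelial tube area in a mixed cell culture, no cutoff stated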); details: VEGF-stimulated ADSC/ECFC co-culture, at 10 µM, stronger effect = higher value
# [7] = glucagon-like peptide 1 release enhancers, primary assay, NCI-H716 cell line, NPC library (AID 1117341;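 active = compound raises GLP1 secretion from the human gut endocrine cells, with no numeric limit stated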); details: NCI-H716 cells, at 10 µM, stronger effect = higher value
# [8] = HCT116 colon cancer cell growth inhibition, primary screen, CellTiter-Glo luminescence, NPC library (AID 1117342;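 active = compounds that lower survival of HCT116 colon cancer cells in the luminescence readout, no numeric limit stated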); details: at 20 µM (top of the series)
# [9] = CellTiter-Glo luminescent readout of SW480 viability loss, NPC library primary (AID 1117343;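 active = compounds that lower viability of the colon cancer cells in the luminescence readout, with no numeric limit stated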); details: CellTiter-Glo luminescence; at 20 µM (top of the series)
# [10] = decreased DLD-1 cellular survival, CellTiter-Glo luminescent readout, NPC compound collection, primary HTS (AID 1117346;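 active = compounds that lower survival of DLD-1 colon cancer cells in the luminescence readout, no cutoff given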); details: DLD-1 viability, CellTiter-Glo luminescence; at 20 µM (top of the series)
# [11] = system: Aerobactin synthetase IucA (Klebsiella pneumoniae, hypervirulent); test: IucA enzyme inhibition, biochemical, LOPAC library, absorbance readout (AID 1346212; call rule not given here;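 also: 100% = no compound wells and 0% = no enzyme wells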); details: IucA enzyme assay, absorbance (OD) readout; stronger effect = lower value;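 tested at 8 µM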
# [12] = sensitizers of A549 cells to miR-34 induction, primary screen, imaging, A549 dox-inducible miR-34, nuclei and caspase counts (AID 1347080); details: A549 miR-34 inducible, Hoechst nuclei count, 48 h
# [13] = viability rescue of complex I mutant cybrids, primary screen, cell-based, galactose medium, ATP luminescence (AID 1645843;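 active = z-score of at least 1.8 in each of two replicates, scored against plate mean and spread of sample wells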;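 also: positive z means more ATP and so rescue of galactose-driven cybrid death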); details: complex I mutant cybrid cells, 72 h, stronger effect = higher value
# [14] = differential killing of epithelial or mesenchymal cells, primary screen, imaging, PC-3E GFP, TEM4-18 mCherry, co-culture (AID 1345086;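 active = compounds killing one labelled cell type while sparing the other, by normalised counts and ratio limits, not self-fluorescent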;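 as to all read-outs here: cells exposed to compound for 72 h before imaging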;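 as to red/green cell ratio (normalised): normalised mesenchymal count divided by normalised epithelial count so high means epithelial killing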); details: imaging cell counts, at 1 µM; for red/green cell ratio (normalised): actives lie on both sides
# [15] = biological target: NAD(+) hydrolase SARM1 (Homo sapiens) (UniProt Q6SZW1); test: SARM1 TIR NADase inhibitors, cell lysate, NAD-Glo luminescence (AID 1508614;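 active = compound whose remaining NAD level is above about 45 nM, limit read from the data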;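 also: higher remaining NAD means stronger inhibition of SARM1 NADase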); details: SAM-TIR HEK293T lysate NADase, at 1 µM, stronger effect = higher value
# Chain of NAD(+) hydrolase SARM1 (Homo sapiens) (Q6SZW1 whole entry, looked up, the tested form may be a part): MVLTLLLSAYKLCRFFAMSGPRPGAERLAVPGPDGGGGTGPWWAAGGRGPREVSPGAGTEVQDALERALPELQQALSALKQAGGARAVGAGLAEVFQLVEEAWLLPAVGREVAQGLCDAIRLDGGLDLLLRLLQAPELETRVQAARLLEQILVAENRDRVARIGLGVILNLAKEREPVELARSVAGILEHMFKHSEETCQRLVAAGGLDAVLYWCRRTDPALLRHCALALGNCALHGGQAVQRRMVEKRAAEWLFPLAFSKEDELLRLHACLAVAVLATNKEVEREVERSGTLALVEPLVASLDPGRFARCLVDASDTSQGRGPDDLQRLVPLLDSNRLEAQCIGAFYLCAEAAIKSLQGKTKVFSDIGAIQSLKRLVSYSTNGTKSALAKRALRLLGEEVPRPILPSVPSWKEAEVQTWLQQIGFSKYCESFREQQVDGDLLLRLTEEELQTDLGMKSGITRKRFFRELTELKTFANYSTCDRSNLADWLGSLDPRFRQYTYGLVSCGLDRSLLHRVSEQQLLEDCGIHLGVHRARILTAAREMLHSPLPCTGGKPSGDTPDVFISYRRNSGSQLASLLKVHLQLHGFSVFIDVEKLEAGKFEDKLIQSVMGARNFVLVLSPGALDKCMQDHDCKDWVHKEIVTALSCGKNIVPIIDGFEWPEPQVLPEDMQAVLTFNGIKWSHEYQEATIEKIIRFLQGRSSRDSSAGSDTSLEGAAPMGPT
# [16] = biological target: Mitogen-activated protein kinase 7 (Homo sapiens) (UniProt Q13164); test: ERK5 transactivation activators in reporter cells, primary screen, cell-based, HTS (AID 1508626;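 active = luciferase signal above three times the same-plate solvent-only control wells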;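 also: luciferase driven by Gal4-ERK5 fusion binding five Gal4 sites before minimal TATA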); details: HeLa Gal4-ERK5 transactivation, 18 h, at 5 µM, stronger effect = higher value
# Chain of Mitogen-activated protein kinase 7 (Homo sapiens) (Q13164 whole entry, looked up, the tested form may be a part): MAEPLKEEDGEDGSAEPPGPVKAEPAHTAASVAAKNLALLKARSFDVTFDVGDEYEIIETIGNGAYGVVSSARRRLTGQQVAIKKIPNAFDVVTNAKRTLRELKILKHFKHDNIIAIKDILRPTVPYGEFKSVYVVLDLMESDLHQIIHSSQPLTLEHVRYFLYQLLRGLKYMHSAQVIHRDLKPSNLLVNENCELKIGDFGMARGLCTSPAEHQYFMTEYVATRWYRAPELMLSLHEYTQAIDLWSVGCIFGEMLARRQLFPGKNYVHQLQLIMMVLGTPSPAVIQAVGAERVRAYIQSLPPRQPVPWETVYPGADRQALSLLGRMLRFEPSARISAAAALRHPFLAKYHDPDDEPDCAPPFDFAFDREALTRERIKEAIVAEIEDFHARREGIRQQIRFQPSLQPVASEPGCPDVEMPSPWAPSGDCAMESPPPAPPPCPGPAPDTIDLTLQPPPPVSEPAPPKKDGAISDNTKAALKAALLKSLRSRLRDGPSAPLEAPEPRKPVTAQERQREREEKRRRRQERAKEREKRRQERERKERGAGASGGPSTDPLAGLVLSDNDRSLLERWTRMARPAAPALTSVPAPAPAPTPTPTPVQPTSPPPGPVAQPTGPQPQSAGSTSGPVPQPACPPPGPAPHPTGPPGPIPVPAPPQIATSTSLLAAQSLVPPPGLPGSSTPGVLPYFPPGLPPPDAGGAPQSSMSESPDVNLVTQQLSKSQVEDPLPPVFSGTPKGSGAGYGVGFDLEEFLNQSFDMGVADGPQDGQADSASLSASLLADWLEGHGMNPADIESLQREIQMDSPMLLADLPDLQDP
# [17] = survival rescue of mitochondrial mutant cells in low glucose, primary screen, MELAS cybrids, Rieske KO mouse fibroblasts, CellTiter-Glo (AID 1508586;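 active = mean z-score across replicates of 1.96 or higher in either the MELAS or the Rieske mutant cell line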;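 also: z relative to plate mean and SD of compound and empty wells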)
# [18] = measured here: relative caspase fold change +Dox/-Dox
# [19] = measured here: total cells with miR-34 induction, stronger effect = lower value
# [20] = measured here: total cells without miR-34 induction
# [21] = stronger effect = lower value, cell number ratio, induced over uninduced
# [22] = measured here: epithelial PC-3E GFP cell survival
# [23] = measured here: mesenchymal TEM4-18 mCherry cell survival
# [24] = MELAS cybrid survival, CellTiter-Glo 48 h, stronger effect = higher value
# [25] = Rieske KO mouse fibroblast survival, CellTiter-Glo 72 h
compound,measurement,setting,value
CCCCc1ccc(C(=O)O)nc1,survival,[1],6.17 (inactive)
same,parasite load remaining,[2],113% (inactive) and 80.1% (inactive)
same,viability,[2],102% and 74.9%
same,nuclear beta-catenin stimulation,[3]; at 10 µM,0.7% (inactive)
same,nuclear beta-catenin stimulation,"[3]; stimulation, at 2 µM",2.6%
same,insulin secretion stimulation,[4],0.5% (inactive)
same,viability decrease,[5],9.1% (inactive)
same,tube area decrease,[6],-19.3% (inactive)
same,GLP1 secretion stimulation,[7],-1.2% (inactive)
same,inhibition of viability,[8],25.9% (inactive)
same,viability decrease (inhibition),[9],82.1% (active)
same,viability decrease (inhibition),[10],3.1% (inactive)
same,remaining activity,[11],102% (inactive)
same,fold change,[12]; stronger effect = lower value,0.891 (inactive) and 0.841 (inactive)
same,fold change,[12]; [18],1.39 and 1.24
same,cell count,[12]; [19],9790 and 8980
same,cell count,[12]; [20],11000 and 10700
same,z-score,[13],0.395 (inactive)
FC(F)(F)c1cccc(C2=CCN(CCc3ccc4ccccc4c3)CC2)c1,nuclear beta-catenin stimulation,[3]; at 10 µM,-0.7% (inactive)
same,nuclear beta-catenin stimulation,"[3]; stimulation, at 2 µM",-1.5%
same,insulin secretion stimulation,[4],0.45% (inactive)
same,viability decrease,[5],40.2% (inactive)
same,tube area decrease,[6],-6.6% (inactive)
same,GLP1 secretion stimulation,[7],3.7% (inactive)
same,inhibition of viability,[8],42.1% (inactive)
same,viability decrease (inhibition),[9],53.5% (active)
same,viability decrease (inhibition),[10],17.3% (inactive)
same,fold change,[12]; [21],0.954 (inactive)
same,fold change,[12]; [18],1.47
same,cell count,[12]; [19],8420
same,cell count,[12]; [20],8830
same,z-score,[13],-0.615 (inactive)
Cc1nnc2n1-c1sc(CCC(=O)N3CCOCC3)cc1C(c1ccccc1Cl)=NC2,nuclear beta-catenin stimulation,[3]; at 10 µM,0.3% (inactive)
same,nuclear beta-catenin stimulation,"[3]; stimulation, at 2 µM",-0.9%
same,insulin secretion stimulation,[4],3.7% (inactive)
same,viability decrease,[5],11.7% (inactive)
same,tube area decrease,[6],1.8% (inactive)
same,GLP1 secretion stimulation,[7],0.4% (inactive)
same,inhibition of viability,[8],13.6% (inactive)
same,viability decrease (inhibition),[9],-4.5% (inactive)
same,viability decrease (inhibition),[10],-5.7% (inactive)
same,fold change,[12]; stronger effect = lower value,1.01 (inactive)
same,fold change,[12]; [18],0.912
same,cell count,[12]; [19],9280
same,cell count,[12]; [20],9210
same,z-score,[13],-0.365 (inactive)
C#C[C@]1(O)C=C[C@H]2[C@@H]3CCC4=CC(=O)CC[C@@H]4[C@H]3CC[C@@]21CC,nuclear beta-catenin stimulation,[3]; at 10 µM,0.9% (inactive)
same,nuclear beta-catenin stimulation,"[3]; stimulation, at 2 µM",-1%
same,insulin secretion stimulation,[4],-0.7% (inactive)
same,viability decrease,[5],7.4% (inactive)
same,tube area decrease,[6],-2.3% (inactive)
same,GLP1 secretion stimulation,[7],3.4% (inactive)
same,inhibition of viability,[8],32.2% (inactive)
same,viability decrease (inhibition),[9],-18.5% (inactive)
same,viability decrease (inhibition),[10],-11.8% (inactive)
COC[C@@H](NC(C)=O)C(=O)NCc1ccccc1,nuclear beta-catenin stimulation,[3]; at 10 µM,0.6% (inactive)
same,nuclear beta-catenin stimulation,"[3]; stimulation, at 2 µM",-0.7%
same,insulin secretion stimulation,[4],-0.4% (inactive)
same,viability decrease,[5],-7.9% (inactive)
same,tube area decrease,[6],-1.1% (inactive)
same,GLP1 secretion stimulation,[7],-0.8% (inactive)
same,inhibition of viability,[8],1.2% (inactive)
same,viability decrease (inhibition),[9],-1% (inactive)
same,viability decrease (inhibition),[10],9.6% (inactive)
COP(=O)(OC)OC=C(Cl)Cl,parasite load remaining,[2],43.6% (inactive)
same,viability,[2],96%
same,nuclear beta-catenin stimulation,[3]; at 10 µM,-0.5% (inactive)
same,nuclear beta-catenin stimulation,"[3]; stimulation, at 2 µM",-1.3%
same,insulin secretion stimulation,[4],-1.6% (inactive)
same,viability decrease,[5],37% (inactive)
same,tube area decrease,[6],-16.8% (inactive)
same,GLP1 secretion stimulation,[7],-1.2% (inactive)
same,inhibition of viability,[8],-1.53% (inactive)
same,viability decrease (inhibition),[9],26.8% (inactive)
same,viability decrease (inhibition),[10],-3.8% (inactive)
same,red/green cell ratio (normalised),"[14]; counts scaled to control wells, 1 = unselective",1.1 (inactive)
same,normalised cell number,[14]; [22],1.09
same,normalised cell number,[14]; [23],1.2
same,fold change,[12]; [21],0.895 (inactive)
same,fold change,[12]; [18],1.25
same,cell count,[12]; [19],10900
same,cell count,[12]; [20],12200
same,remaining NAD,[15],10 nM (inactive)
same,luciferase signal,[16],84 AU (inactive)
COP(=O)(OC)C(O)C(Cl)(Cl)Cl (stereo not given),survival,[1],17.5 (inactive)
same,parasite load remaining,[2],19.7% (inactive) and 127% (inactive)
same,viability,[2],48.9% and 90.6%
same,nuclear beta-catenin stimulation,[3]; at 10 µM,-1.9% (inactive)
same,nuclear beta-catenin stimulation,"[3]; stimulation, at 2 µM",0.4%
same,insulin secretion stimulation,[4],0.2% (inactive)
same,viability decrease,[5],2.4% (inactive)
same,tube area decrease,[6],5.8% (inactive)
same,GLP1 secretion stimulation,[7],-3.2% (inactive)
same,inhibition of viability,[8],-44.1% (inactive)
same,viability decrease (inhibition),[9],1.6% (inactive)
same,viability decrease (inhibition),[10],-13.3% (inactive)
same,red/green cell ratio (normalised),[14],0.95 (inactive)
same,normalised cell number,[14]; [22],0.96
same,normalised cell number,[14]; [23],0.91
same,fold change,[12]; stronger effect = lower value,0.918 (inactive)
same,fold change,[12]; [18],1.24
same,cell count,[12]; [19],8320
same,cell count,[12]; [20],9070
same,remaining NAD,[15],10 nM (inactive)
O=C1NCN(c2ccccc2)C12CCN(CC1COc3ccccc3O1)CC2 (stereo not given),parasite load remaining,[2],34.8% (inactive)
same,viability,[2],103%
same,nuclear beta-catenin stimulation,[3]; at 10 µM,-0.5% (inactive)
same,nuclear beta-catenin stimulation,"[3]; stimulation, at 2 µM",0.8%
same,insulin secretion stimulation,[4],1.2% (inactive)
same,viability decrease,[5],-65.9% (inactive)
same,tube area decrease,[6],5.4% (inactive)
same,GLP1 secretion stimulation,[7],0.9% (inactive)
same,inhibition of viability,[8],17.3% (inactive)
same,viability decrease (inhibition),[9],28.7% (inactive)
same,viability decrease (inhibition),[10],3.2% (inactive)
same,remaining activity,[11],93.6% (inactive)
same,fold change,[12]; stronger effect = lower value,1.02 (inactive) and 0.89 (inactive) and 0.887 (inactive)
same,fold change,[12]; [18],1.92 and 0.981 and 1.04
same,cell count,[12]; [19],9490 and 8620 and 9600
same,cell count,[12]; [20],9350 and 9690 and 10800
same,z-score,[17]; [24],0.415 (inactive)
same,z-score,[17]; [25],1.51
same,z-score,[13],0.48 (inactive) and 0.105 (inactive) and 0.78 (inactive)
CC1(C)[C@H](C=C(Cl)Cl)[C@@H]1C(=O)OCc1c(F)c(F)cc(F)c1F,nuclear beta-catenin stimulation,[3]; at 10 µM,-2.8% (inactive)
same,nuclear beta-catenin stimulation,"[3]; stimulation, at 2 µM",-1.8%
same,insulin secretion stimulation,[4],0.45% (inactive)
same,GLP1 secretion stimulation,[7],-5.4% (inactive)
Clc1ccc(CCC(Cn2ccnc2)Sc2c(Cl)cccc2Cl)cc1 (stereo not given),survival,[1],15 (inactive)
same,parasite load remaining,[2],5.94% (inactive) and 63.9% (inactive)
same,viability,[2],103% and 82.5%
same,nuclear beta-catenin stimulation,[3]; at 10 µM,15.6% (inactive)
same,nuclear beta-catenin stimulation,"[3]; stimulation, at 2 µM",4.3%
same,insulin secretion stimulation,[4],-0.2% (inactive)
same,viability decrease,[5],101% (active)
same,tube area decrease,[6],109% (active)
same,GLP1 secretion stimulation,[7],20.8% (active)
same,inhibition of viability,[8],101% (active)
same,viability decrease (inhibition),[9],123% (active)
same,viability decrease (inhibition),[10],103% (active)
same,fold change,[12]; stronger effect = lower value,0.969 (inactive) and 0.821 (inactive) and 0.887 (inactive)
same,fold change,[12]; [18],0.807 and 1.54 and 0.572
same,cell count,[12]; [19],5090 and 6860 and 7040
same,cell count,[12]; [20],5260 and 8350 and 7940
same,z-score,[17]; [24],0.075 (inactive) and -0.442 (inactive)
same,z-score,[17]; [25],-0.608 and 0.109
